C diff growth = inhibitors of Clostridium difficile growth; Clostridium difficile clinical isolate growth, OD600, 24 h; hits give low values; growth activity, negative = inhibition, % at 16 µg/mL (by protocol); actives 0.25% (n = 86,000);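 active = mean growth activity at or below -80% and every replicate also at or below -80%; inconclusive = mean at or below -80% but some replicate above -80%; inactive = mean growth activity above -80%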
T cruzi growth-1 = T. cruzi proliferation inhibition. T. cruzi beta-gal in NIH3T3, GalScreen luminescence, 90 h. inhibition, % at 8.34 µM. actives 5.9% (n = 77,000). AID 624255;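 active = mean inhibition above about 93%, with at least 55% of replicates each passing it, limit read from the data, passing the limit was not always enough; inconclusive = only one of those two conditions holds; inactive = neither condition holds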
Pf Dd2 inh = P. falciparum Dd2 growth inhibition | AID 1159554 | SYBR Green, 72 h; hits give low values | actives 2.3% (n = 94,000) | activity change, % at 10 µM; in the data active = activity change below about -80%; inconclusive = no clear call, values can overlap the other calls
T cruzi growth-2 = Trypanosoma cruzi proliferation inhibition; shares compounds with T cruzi growth-1; actives 72% (n = 5,600); inhibition, % at 8.35 µM; T. cruzi beta-gal in NIH3T3, GalScreen luminescence, 90 h;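 active = mean replicate inhibition above about 95% and at least 55% of replicates individually reaching it, limit read from the data; inconclusive = only one of the two criteria is met; inactive = neither criterion is met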
T cruzi growth-3 = blocks T. cruzi growth in NIH3T3 host cells; shares compounds with T cruzi growth-1; T. cruzi beta-gal in NIH3T3, GalScreen luminescence, 90 h; inhibition, % at 2.09 µM; actives 21% (n = 5,600);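 active = mean inhibition above about 95%, with at least 55% of replicates also reaching it, limit read from the data; inconclusive = meets just one of the two conditions; inactive = meets neither condition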
3T3 cytotox = kills mouse NIH/3T3 fibroblasts | shares compounds with T cruzi growth-1 | NIH/3T3 viability, CellTiter-Glo ATP luminescence, 90 h | cytotoxicity (signal decrease), % at 8.35 µM | actives 14% (n = 5,600) | AID 651742;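 active = mean signal decrease across replicates above about 35% based on untreated-well scatter, with enough replicates individually passing, limit read from the data; inconclusive = no rule stated though some were filed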
3T3 cytotox 2 = cytotoxicity in mouse NIH/3T3 fibroblasts | shares compounds with T cruzi growth-1 | NIH/3T3 viability, CellTiter-Glo ATP luminescence, 90 h | inhibition, % at 24.9 µM | actives 56% (n = 5,600) | AID 651744;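 active = mean loss of cell viability signal at or above a set limit, and enough replicates individually reaching it; inconclusive = meets only the mean limit or only the replicate share; inactive = meets neither condition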
A number is an active result; . = inactive; ? = inconclusive; / = no result shown; + = active, no number. Compounds with a hit are over-represented: about 6.7% of the library has one in this group of screens.

SMILES | C diff growth | T cruzi growth-1 | Pf Dd2 inh | T cruzi growth-2 | T cruzi growth-3 | 3T3 cytotox | 3T3 cytotox 2
COc1ccc(CN(C)C[C@@H]2Oc3ccc(NC(=O)CCC(F)(F)F)cc3CC(=O)N([C@@H](C)CO)C[C@H]2C)cc1 | . | . | . | / | / | / | /
C[C@H](CO)N1C[C@H](C)[C@H](CN(C)S(=O)(=O)c2ccc(Cl)cc2)OCCCC[C@H](C)Oc2ccc(NC(=O)Nc3ccccc3)cc2C1=O | / | . | . | / | / | / | /
COc1cccc(C(=O)Nc2ccc3c(c2)OC[C@@H](C)N(CCc2ccccc2)C[C@@H](C)[C@H](OC)CN(C)C3=O)c1 | / | 118 | . | 103 | . | . | .
O=S(=O)(c1ccccc1)N1CCCCN2[C@@H](CO)[C@H](c3ccc(C#CC4CCCC4)cc3)[C@@H]2C1 | . | . | . | / | / | / | /
C[C@@H]1CN([C@@H](C)CO)S(=O)(=O)c2ccc(C#Cc3ccccc3F)cc2O[C@@H]1CN(C)C(=O)Cc1ccncc1 | . | / | . | / | / | / | /
C[C@@H]1CN([C@H](C)CO)C(=O)Cc2cc(NC(=O)Cc3cn(C)c4ccccc34)ccc2O[C@H]1CN(C)Cc1ccc(Cl)c(Cl)c1 | . | ? | . | 98 | . | . | 43
Cc1cccc(-c2ccc([C@H]3[C@H](CO)N4CCCCN(C(=O)c5ccc6c(c5)OCO6)C[C@@H]34)cc2)c1 | . | 113.8 | . | 102.6 | . | . | 103.4
COc1ccccc1-c1ccc([C@@H]2[C@@H](C#N)N(C(=O)C3CCC3)[C@H]2CO)cc1 | . | . | . | / | / | / | /
COc1cccc(C#Cc2cnc3c(c2)C(=O)N([C@@H](C)CO)C[C@@H](C)[C@@H](CN(C)C(=O)C2CCC2)O3)c1 | . | . | . | / | / | / | /
CC(C)NC(=O)N(C)C[C@H]1Oc2c(NC(=O)c3ccc(-c4nccs4)cc3)cccc2C(=O)N([C@H](C)CO)C[C@H]1C | . | . | . | / | / | / | /
COc1cccc(-c2ccc3c(c2)O[C@@H](CN(C)Cc2ccncc2)[C@@H](C)CN([C@@H](C)CO)S3(=O)=O)c1 | . | / | . | / | / | / | /
CCCC#Cc1ccc2c(c1)O[C@H](CN(C)Cc1ccncc1)[C@@H](C)CN([C@@H](C)CO)S2(=O)=O | . | 121 | . | 106 | 101 | 42 | 104
O=C(Nc1cc(F)ccc1F)N[C@H]1CC[C@H](CCn2cc(C3CC3)nn2)O[C@@H]1CO | / | . | . | / | / | / | /
COc1ccc(-c2ccc([C@H]3[C@H](C#N)N(C(=O)c4cccc(F)c4)[C@H]3CO)cc2)cc1 | . | 106 | ? | 101 | 111 | . | .
C[C@@H]1CN([C@@H](C)CO)C(=O)c2cc(-c3cccc(C(=O)N(C)C)c3)cnc2O[C@@H]1CN(C)S(=O)(=O)c1ccccc1 | . | / | . | / | / | / | /
O=C(C[C@@H]1CC[C@H]2[C@@H](COC[C@@H](O)CN2C(=O)Nc2ccc(Cl)c(Cl)c2)O1)NCc1ccc(F)cc1 | . | . | . | / | / | / | /
COc1cccc(C(=O)Nc2ccc3c(c2)C(=O)N(C)C[C@@H](OC)[C@H](C)CN(CCc2ccccc2)[C@H](C)CO3)c1 | / | 100 | ? | 104 | . | . | .
Cc1noc(C)c1S(=O)(=O)Nc1cccc2c1O[C@@H](CN(C)Cc1ccc(-c3ccccc3)cc1)[C@@H](C)CN([C@H](C)CO)C2=O | . | . | . | / | / | / | /
COc1cccc(-c2ccc([C@@H]3[C@@H](CO)N4CCCCN(C(=O)c5ccc(F)cc5)C[C@H]34)cc2)c1 | . | . | . | / | / | / | /
C[C@@H]1CN([C@@H](C)CO)C(=O)Cc2cc(NC(=O)Cc3cn(C)c4ccccc34)ccc2O[C@@H]1CN(C)S(C)(=O)=O | . | . | . | / | / | / | /
C[C@H](CO)N1C[C@H](C)[C@H](CN(C)Cc2ccc(-c3ccccc3)cc2)Oc2c(NC(=O)c3cnccn3)cccc2C1=O | . | . | . | / | / | / | /
C[C@H]1CCCCO[C@@H](CN(C)CC2CC2)[C@@H](C)CN([C@@H](C)CO)C(=O)c2cc(NC(=O)Nc3ccc(F)cc3)ccc2O1 | . | . | . | / | / | / | /
CN1c2ccc(-c3cccc(F)c3)cc2[C@H]2[C@H](CCN2S(=O)(=O)c2cccc(F)c2)[C@H]1CO | . | . | . | / | / | / | /
C[C@@H]1CN([C@@H](C)CO)S(=O)(=O)c2ccc(C#Cc3ccncc3)cc2O[C@@H]1CN(C)C(=O)Nc1ccc2c(c1)OCO2 | . | . | . | / | / | / | /
CCCC#Cc1ccc([C@H]2[C@H]3CN(Cc4ccncc4)CCCCN3[C@H]2CO)cc1 | . | 94.9 | . | 105.0 | . | 42.3 | 80.7
SMILES | C diff growth | T cruzi growth-1 | Pf Dd2 inh | T cruzi growth-2 | T cruzi growth-3 | 3T3 cytotox | 3T3 cytotox 2
CCCNC(=O)C[C@@H]1CC[C@H]2[C@H](COc3ccc(NC(=O)c4cccs4)cc3C(=O)N2C)O1 | . | . | . | / | / | / | /
COc1ccc(CN(C)C[C@H]2Oc3ccc(NC(=O)Nc4c(C)noc4C)cc3C(=O)N([C@H](C)CO)C[C@H]2C)cc1 | . | . | . | / | / | / | /
C[C@H](CO)N1C[C@H](C)[C@H](CN(C)C(=O)Nc2ccc3c(c2)OCO3)OCCCC[C@H](C)Oc2ccc(NC(=O)C3CCCCC3)cc2C1=O | . | 97 | . | 109 | . | . | .
CC(=O)N1[C@@H]2c3ccc(/C=C/c4ccccc4)c(=O)n3C[C@H]1[C@H](CO)[C@H]2C(=O)N(C)C | . | + | / | . | . | . | .
C[C@@H]1CCCCO[C@@H](CN(C)S(=O)(=O)c2ccc(Cl)cc2)[C@@H](C)CN([C@@H](C)CO)C(=O)c2cc(NC(=O)Cc3ccccc3)ccc2O1 | . | . | . | / | / | / | /
CCCC#Cc1ccc2c(c1)O[C@@H](CN(C)C(=O)CC1CC1)[C@H](C)CN([C@H](C)CO)S2(=O)=O | . | 112 | . | 100 | . | . | 24
C[C@H]1CN([C@@H](C)CO)S(=O)(=O)c2ccc(C#Cc3ccc(F)cc3)cc2O[C@H]1CN(C)S(C)(=O)=O | . | 117.7 | . | 105.0 | . | . | .
Cc1noc(C)c1S(=O)(=O)Nc1ccc2c(c1)CC(=O)N([C@@H](C)CO)C[C@@H](C)[C@@H](CN(C)C(=O)Nc1ccc(F)cc1)O2 | . | . | . | / | / | / | /
C[C@H]1CCCCO[C@H](CN(C)C(=O)Nc2cccc3ccccc23)[C@@H](C)CN([C@@H](C)CO)C(=O)c2cc(NC(=O)Nc3ccc(C(F)(F)F)cc3)ccc2O1 | . | . | . | / | / | / | /
C[C@H](CO)N1C[C@H](C)[C@@H](CN(C)Cc2ccc(Cl)c(Cl)c2)OCCCC[C@H](C)Oc2ccc(NC(=O)Cc3ccccc3)cc2C1=O | . | . | . | / | / | / | /
C[C@@H]1CN([C@@H](C)CO)C(=O)c2cc(C#Cc3ccccc3F)cnc2O[C@H]1CN(C)C(=O)C1CCCCC1 | . | / | . | / | / | / | /
C[C@H](CO)N1C[C@H](C)[C@H](CN(C)C(=O)Nc2ccc(F)cc2)Oc2cc(-c3ccc(F)cc3)ccc2S1(=O)=O | / | 118.9 | . | 104.5 | . | . | 56.0
C[C@H]1CN([C@@H](C)CO)C(=O)c2cccc(NC(=O)NC3CCCCC3)c2O[C@H]1CN(C)Cc1ccc(C(=O)Nc2ccccc2N)cc1 | / | ? | . | 101 | ? | . | ?
COc1ccccc1-c1ccc([C@@H]2[C@H](C#N)N(C(=O)C3CCC3)[C@H]2CO)cc1 | . | . | . | / | / | / | /
C[C@@H]1CN([C@H](C)CO)S(=O)(=O)c2ccc(-c3ccncc3)cc2O[C@H]1CN(C)C(=O)c1cccc(F)c1 | . | 113 | . | . | . | . | 47

Compound activity: PubChem BioAssay, Broad Institute
